Laboratory results from PubChem BioAssay AID488847 (NMMLSC, 2010).
About 1,900 (0.58%) of roughly 330,000 compounds were called active.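 Rule for the calls: active = inhibition of aptamer binding above 40%, roughly 3 SD of noise, on plates passing a quality check; inactive = the rest.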 The full list was thinned out, with actives kept by preference.

Molecular target: Beta-adrenergic receptor kinase 1 (Homo sapiens) (UniProt P25098)
Experiment: compounds blocking aptamer binding on GRK2 – biochemical, human GRK2, bead flow cytometry, HTS, primary screen (AID 488847);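 note: median bead fluorescence of bound FAM aptamer so fluorescent compounds give negative values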
Settings: FAM-aptamer displacement from GRK2, at 10 µM, active compounds read high

Sequence of Beta-adrenergic receptor kinase 1 (Homo sapiens) (P25098 whole entry, looked up): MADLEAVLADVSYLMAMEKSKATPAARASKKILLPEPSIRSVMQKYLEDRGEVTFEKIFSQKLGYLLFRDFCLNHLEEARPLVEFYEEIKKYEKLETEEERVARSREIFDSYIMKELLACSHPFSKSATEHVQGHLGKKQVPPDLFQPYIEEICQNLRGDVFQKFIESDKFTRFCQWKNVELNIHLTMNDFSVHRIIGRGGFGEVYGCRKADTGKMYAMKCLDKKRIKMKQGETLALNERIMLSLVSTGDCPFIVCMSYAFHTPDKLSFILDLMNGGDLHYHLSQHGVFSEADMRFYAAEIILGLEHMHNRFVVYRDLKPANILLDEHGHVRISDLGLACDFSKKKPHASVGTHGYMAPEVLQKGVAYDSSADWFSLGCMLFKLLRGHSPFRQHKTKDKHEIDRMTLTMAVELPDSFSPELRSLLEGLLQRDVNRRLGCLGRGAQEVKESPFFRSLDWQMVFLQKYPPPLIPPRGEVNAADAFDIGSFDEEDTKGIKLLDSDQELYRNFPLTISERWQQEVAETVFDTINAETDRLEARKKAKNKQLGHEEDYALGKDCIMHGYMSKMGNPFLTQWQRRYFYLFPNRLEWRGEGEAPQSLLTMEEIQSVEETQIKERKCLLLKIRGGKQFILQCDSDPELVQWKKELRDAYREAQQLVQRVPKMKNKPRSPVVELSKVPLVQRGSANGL

| SMILES | inhibition of aptamer binding |
| --- | --- |
| COc1ccc(N2C(=O)/C(=C/c3ccco3)C(=O)NC2=S)cc1 | 96% (active) |
| COc1ccc(Br)cc1CNCCc1cccc(Cl)c1 | 0% (inactive) |
| O=C1NC(=O)N(Cc2ccco2)C(=O)/C1=C\c1cccn1CCOc1ccccc1 | 5% (inactive) |
| Cc1ccc(-n2c(C)cc(/C=C3\C(=O)NC(=O)N(C)C3=O)c2C)cc1C | 3% (inactive) |
| O=C1NC(=O)N(Cc2ccco2)C(=O)/C1=C\c1ccc(-c2ccc(F)cc2)o1 | 15% (inactive) |
| Cc1c(C(=O)O)cccc1-n1c(C)cc(/C=C2\C(=O)NC(=O)N(c3ccc4c(c3)OCO4)C2=O)c1C | 75% (active) |
| CC[N+]1(C)CCCC(OC(=O)C(O)(c2ccccc2)c2ccccc2)C1 (stereo not given) | 0% (inactive) |
| O=C1NC(=O)C(C/C=C/c2ccccc2)C(=O)N1 | 1% (inactive) |
| Cc1cc(C=C2C(=O)NC(=O)NC2=O)c(C)n1-c1ccncc1 | 2% (inactive) |
| CN(C)CC1CCCCC1OC(=O)c1ccc(Cl)c(Cl)c1 (stereo not given) | 0% (inactive) |
